Records with an inconclusive call do not appear. The source made the active and inactive calls. How the source made its calls, unless noted: active means hit-call score of the fitted dose curve at least 0.9, where 1 is the maximum; inconclusive means response in the unintended direction; inactive means score below 0.9.
Key:
[1] = ATG_TAL_CIS: Attagene CIS-FACTORIAL HepG2 Assay for human TAL Basal Promoter (AID 2282966; active means hit-call score of the fitted dose curve at least 0.9, where 1 is the maximum; inactive means score below 0.9;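 further: background control endpoint measuring basal TAL promoter reporter mRNA not a specific factor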); details: HepG2 Attagene cis-factorial TAL promoter reporter; actives raise or lower the signal
Outline: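 Endogenous transcription-factor activity is sensed in HepG2 cells through transfected cis-promoter reporter constructs. After 24 h dosing, reporter transcripts are quantified by RT-PCR and capillary electrophoresis. Gain or loss of signal is fitted relative to DMSO.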

[2] = ATG_TGFb_CIS: Attagene CIS-FACTORIAL HepG2 Assay for human Transforming Growth Factor (TGF) (AID 2282967; active means hit-call score of the fitted dose curve at least 0.9, where 1 is the maximum; inactive means score below 0.9); details: HepG2 Attagene CIS TGFb reporter, mRNA transcription; actives raise or lower the signal
Outline: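 Bidirectional fitting relative to DMSO gave the endpoint. Underlying data: reporter mRNA from HepG2 cells carrying transiently transfected cis-regulated reporter constructs, harvested 24 h after dosing and analyzed by RT-PCR and capillary electrophoresis.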

[3] = ATG_VDRE_CIS: Attagene CIS-FACTORIAL HepG2 Assay for human Vitamin D Receptor Element (VDRE) (AID 2282968; active means hit-call score of the fitted dose curve at least 0.9, where 1 is the maximum; inactive means score below 0.9); details: HepG2 VDRE cis-reporter transcription, actives raise or lower the signal
Outline: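 Measures endogenous factor activity through cis-element-driven reporter transcripts in transiently transfected HepG2. Cells are treated 24 h; reporter mRNA is quantified by RT-PCR and capillary electrophoresis; fitting is bidirectional.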

[4] = target: Steroid hormone receptor ERR1 (Homo sapiens) (UniProt P11474); test: ATG_ERRa_TRANS: Attagene TRANS-FACTORIAL HepG2 Assay for human Estrogen-Related Receptor alpha (ERRa) (AID 2282971); details: HepG2 Attagene TRANS reporter, ERRa transactivation
Chain of Steroid hormone receptor ERR1 (Homo sapiens) (P11474 whole entry, looked up, the tested form may be a part): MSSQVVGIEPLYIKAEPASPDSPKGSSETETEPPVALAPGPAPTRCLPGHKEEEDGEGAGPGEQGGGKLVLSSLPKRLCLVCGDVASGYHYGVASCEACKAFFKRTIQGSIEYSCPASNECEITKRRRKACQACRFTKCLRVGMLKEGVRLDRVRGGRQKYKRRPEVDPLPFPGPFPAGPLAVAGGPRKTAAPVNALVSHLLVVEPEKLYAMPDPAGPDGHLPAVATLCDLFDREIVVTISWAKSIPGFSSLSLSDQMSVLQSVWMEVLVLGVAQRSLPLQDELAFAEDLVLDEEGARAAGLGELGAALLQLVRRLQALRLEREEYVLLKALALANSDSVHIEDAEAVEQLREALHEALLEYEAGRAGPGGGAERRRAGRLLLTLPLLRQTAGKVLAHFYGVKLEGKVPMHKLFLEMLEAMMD
Outline: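 HepG2 cells were transiently transfected with multiple GAL4-UAS reporter units, then dosed with compound for 24 h. Total RNA was reverse-transcribed, reporter cDNA PCR-amplified and fluorescently labelled, and fragments resolved by capillary electrophoresis; induction was compared with DMSO.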

[5] = target: X-box-binding protein 1 (Homo sapiens) (UniProt P17861); test: ATG_Xbp1_CIS: Attagene CIS-FACTORIAL HepG2 Assay for human X-box Binding Protein 1 (XBP1) (AID 2282972; active means hit-call score of the fitted dose curve at least 0.9, where 1 is the maximum; inactive means score below 0.9); details: HepG2 XBP1 cis-element reporter, Attagene multiplex; actives raise or lower the signal
Chain of X-box-binding protein 1 (Homo sapiens) (P17861 whole entry, looked up): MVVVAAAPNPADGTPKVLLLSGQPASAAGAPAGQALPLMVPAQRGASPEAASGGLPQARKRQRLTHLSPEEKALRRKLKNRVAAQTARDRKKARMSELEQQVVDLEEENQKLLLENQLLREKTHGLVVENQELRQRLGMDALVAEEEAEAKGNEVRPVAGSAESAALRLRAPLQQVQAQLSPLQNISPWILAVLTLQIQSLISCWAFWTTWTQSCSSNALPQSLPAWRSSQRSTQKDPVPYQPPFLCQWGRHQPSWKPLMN
Outline: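 Reporter transcripts were quantified by RT-PCR with fluorescent primer extension and capillary electrophoresis after 24 h chemical exposure. Cells: transiently transfected HepG2 carrying cis-regulated reporter constructs; data fitted bidirectionally relative to DMSO.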

[6] = target: Bile acid receptor (Homo sapiens) (UniProt Q96RI1); test: ATG_FXR_TRANS: Attagene TRANS-FACTORIAL HepG2 Assay for Farnesoid X Receptor (FXR) (AID 2282979); details: HepG2 Attagene TRANS FXR-GAL4 reporter transcription;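 further: hits raise reporter mRNA above DMSO so AC50 marks FXR activation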
Outline: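 Chimeric FXR-GAL4 activity in transiently transfected human HepG2 liver cells is scored as induction of reporter mRNA after 24 h of dosing. Detection uses RT-PCR with fluorescent labelling and capillary electrophoresis, with DMSO serving as baseline.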

[7] = target: Hepatocyte nuclear factor 4-alpha (Homo sapiens) (UniProt P41235); test: ATG_HNF4a_TRANS: Attagene TRANS-FACTORIAL HepG2 Assay for human Hepatocyte Nuclear Factor 4 alpha (HNF4a) (AID 2282982); details: HepG2 HNF4a transactivation reporter, mRNA readout
Chain of Hepatocyte nuclear factor 4-alpha (Homo sapiens) (P41235 whole entry, looked up): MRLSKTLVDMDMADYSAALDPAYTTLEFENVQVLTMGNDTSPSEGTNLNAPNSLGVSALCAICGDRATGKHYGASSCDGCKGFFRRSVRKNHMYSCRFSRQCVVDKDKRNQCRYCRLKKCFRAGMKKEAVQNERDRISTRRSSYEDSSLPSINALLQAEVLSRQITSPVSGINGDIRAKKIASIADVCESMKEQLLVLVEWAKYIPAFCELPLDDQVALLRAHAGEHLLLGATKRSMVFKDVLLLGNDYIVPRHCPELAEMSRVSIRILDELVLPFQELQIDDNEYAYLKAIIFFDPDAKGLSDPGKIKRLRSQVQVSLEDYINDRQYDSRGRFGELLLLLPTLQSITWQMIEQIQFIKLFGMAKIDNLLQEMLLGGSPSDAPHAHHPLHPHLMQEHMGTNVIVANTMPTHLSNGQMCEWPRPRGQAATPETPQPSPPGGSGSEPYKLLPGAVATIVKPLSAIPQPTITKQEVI
Outline: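 Multiplexed reporter assay: transfected HepG2, 24 h exposure, total RNA → oligo(dT) RT → PCR → 6-FAM extension → HpaI digest → CE fluorescence. DMSO = negative control.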

[8] = ATG_M_06_TRANS: Attagene TRANS-FACTORIAL HepG2 Assay for M06 Transcription Factor (Internal Marker) (AID 2282983); details: HepG2 Attagene TRANS M06 internal marker reporter;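 further: reporter transcript level by RT-PCR then capillary electrophoresis fluorescence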
Outline: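 Human liver HepG2 cells bearing transiently transfected chimeric NR-GAL4 reporter units were treated with chemicals for 24 h. Total RNA was reverse-transcribed, reporter sequences amplified and labelled, then quantified by capillary electrophoresis. Activity was fitted upward relative to DMSO.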

[9] = target: Transcriptional activator Myb (Homo sapiens) (UniProt P10242); test: ATG_Myb_CIS: Attagene CIS-FACTORIAL HepG2 Assay for human Myeloblastosis (Myb) Proto-Oncogene Transcription Factor (AID 2282986; active means hit-call score of the fitted dose curve at least 0.9, where 1 is the maximum; inactive means score below 0.9); details: HepG2 Attagene CIS-FACTORIAL Myb reporter transcription; actives raise or lower the signal
Chain of Transcriptional activator Myb (Homo sapiens) (P10242 whole entry, looked up): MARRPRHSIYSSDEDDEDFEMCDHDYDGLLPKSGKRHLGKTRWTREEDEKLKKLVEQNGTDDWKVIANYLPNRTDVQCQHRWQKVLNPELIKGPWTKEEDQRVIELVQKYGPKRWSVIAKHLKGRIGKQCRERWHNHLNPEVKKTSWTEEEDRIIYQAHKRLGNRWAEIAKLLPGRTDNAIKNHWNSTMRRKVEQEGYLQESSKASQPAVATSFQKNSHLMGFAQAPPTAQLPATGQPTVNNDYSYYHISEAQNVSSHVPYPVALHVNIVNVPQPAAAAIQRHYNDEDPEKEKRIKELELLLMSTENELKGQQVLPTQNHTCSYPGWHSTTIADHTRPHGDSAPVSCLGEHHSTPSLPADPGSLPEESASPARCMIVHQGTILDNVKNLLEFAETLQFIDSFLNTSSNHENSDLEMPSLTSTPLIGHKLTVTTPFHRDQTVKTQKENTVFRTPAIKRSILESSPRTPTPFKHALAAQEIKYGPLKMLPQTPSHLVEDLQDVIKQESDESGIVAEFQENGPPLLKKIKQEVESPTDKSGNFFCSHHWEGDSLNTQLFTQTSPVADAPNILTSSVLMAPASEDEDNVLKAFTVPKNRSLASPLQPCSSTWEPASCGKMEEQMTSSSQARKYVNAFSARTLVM
Outline: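 Multiplexed cis-reporter system in HepG2: transient transfection, 24 h treatment, mRNA readout by RT-PCR and capillary electrophoresis. Both increases and decreases are scored versus DMSO negative control.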

[10] = ATG_M_19_TRANS: Attagene TRANS-FACTORIAL HepG2 Assay for M19 Transcription Factor (Internal Marker) (AID 2282974); details: HepG2 Attagene TRANS-FACTORIAL M19 internal marker reporter
Outline: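 Gain-of-signal in reporter mRNA, relative to DMSO, was scored from capillary electrophoresis fluorescence. HepG2 cells carried transiently transfected multiple reporter transcription units and were incubated with test chemicals for 24 h.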

[11] = ATG_GAL4_TRANS: Attagene TRANS-FACTORIAL HepG2 Assay for GAL4 (Internal Marker) (AID 2282976); details: HepG2 Attagene TRANS GAL4 internal marker reporter
Outline: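 Fluorescence from capillary electrophoresis of labelled RT-PCR products quantifies reporter mRNA induction after 24 h dosing of HepG2 cells carrying transfected GAL4-UAS reporter transcription units. Vehicle DMSO serves as baseline.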

[12] = target: Glucocorticoid receptor (Homo sapiens) (UniProt P04150); test: ATG_GR_TRANS: Attagene TRANS-FACTORIAL HepG2 Assay for human Glucocorticoid Receptor (GR) (AID 2282978); details: HepG2 Attagene TRANS GR reporter, mRNA transcription;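 further: activators score as hits since higher reporter transcript over DMSO is fitted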
Chain of Glucocorticoid receptor (Homo sapiens) (P04150 whole entry, looked up, the tested form may be a part): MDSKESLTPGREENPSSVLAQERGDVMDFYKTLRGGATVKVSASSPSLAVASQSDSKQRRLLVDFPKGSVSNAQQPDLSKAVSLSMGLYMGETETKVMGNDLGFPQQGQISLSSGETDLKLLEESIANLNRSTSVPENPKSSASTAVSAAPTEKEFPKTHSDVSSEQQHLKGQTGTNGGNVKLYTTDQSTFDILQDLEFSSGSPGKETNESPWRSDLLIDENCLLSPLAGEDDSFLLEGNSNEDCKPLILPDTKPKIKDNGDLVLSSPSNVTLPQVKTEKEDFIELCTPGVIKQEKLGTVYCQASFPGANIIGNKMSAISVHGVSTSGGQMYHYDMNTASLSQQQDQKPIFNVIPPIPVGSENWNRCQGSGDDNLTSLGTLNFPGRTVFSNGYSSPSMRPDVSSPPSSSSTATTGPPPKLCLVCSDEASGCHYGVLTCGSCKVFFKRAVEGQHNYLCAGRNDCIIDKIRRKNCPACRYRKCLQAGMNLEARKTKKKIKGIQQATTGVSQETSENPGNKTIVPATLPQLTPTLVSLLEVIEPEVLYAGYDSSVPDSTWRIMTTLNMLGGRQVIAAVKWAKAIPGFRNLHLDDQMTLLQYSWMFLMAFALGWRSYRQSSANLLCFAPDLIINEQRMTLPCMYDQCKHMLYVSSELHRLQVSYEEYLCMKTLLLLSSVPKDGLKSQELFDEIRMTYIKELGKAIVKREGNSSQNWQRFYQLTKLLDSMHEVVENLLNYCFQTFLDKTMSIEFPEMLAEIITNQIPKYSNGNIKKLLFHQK
Outline: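 HepG2 transient transfection, multiple reporter units, GAL4-UAS under NR-GAL4 chimera control. 24 h treatment. Reporter mRNA by RT-PCR/CE fluorescence, DMSO as negative control.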

[13] = target: Oxysterols receptor LXR-beta (Homo sapiens) (UniProt P55055); test: ATG_LXRb_TRANS: Attagene TRANS-FACTORIAL HepG2 Assay for human Liver X Receptor beta (LXRb) (AID 2282981); details: HepG2 Attagene TRANS GAL4-LXRb reporter, mRNA
Chain of Oxysterols receptor LXR-beta (Homo sapiens) (P55055 whole entry, looked up, the tested form may be a part): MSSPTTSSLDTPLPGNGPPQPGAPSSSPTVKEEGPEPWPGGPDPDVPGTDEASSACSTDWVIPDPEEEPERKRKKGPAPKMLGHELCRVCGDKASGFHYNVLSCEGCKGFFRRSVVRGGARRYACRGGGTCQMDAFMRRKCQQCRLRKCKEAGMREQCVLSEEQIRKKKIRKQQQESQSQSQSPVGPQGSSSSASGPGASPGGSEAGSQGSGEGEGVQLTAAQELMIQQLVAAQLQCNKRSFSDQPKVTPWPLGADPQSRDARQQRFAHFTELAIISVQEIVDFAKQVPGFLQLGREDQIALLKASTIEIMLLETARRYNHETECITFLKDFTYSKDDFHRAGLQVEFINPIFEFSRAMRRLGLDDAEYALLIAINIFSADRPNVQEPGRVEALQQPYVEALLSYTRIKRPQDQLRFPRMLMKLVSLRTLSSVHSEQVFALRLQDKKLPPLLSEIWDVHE
Outline: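 After 24 h of chemical treatment, transfected HepG2 cells yield total RNA; reporter cDNA is PCR-amplified, FAM-labelled, HpaI-cut and run on capillary electrophoresis. Signal reflects chimeric LXRb-Gal4 activity on GAL4-UAS reporters.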

[14] = target: Oxysterols receptor LXR-alpha (Homo sapiens) (UniProt Q13133); test: ATG_LXRa_TRANS: Attagene TRANS-FACTORIAL HepG2 Assay for human Liver X Receptor alpha (LXRa) (AID 2282980); details: HepG2 Attagene TRANS reporter, LXRa transactivation
Chain of Oxysterols receptor LXR-alpha (Homo sapiens) (Q13133 whole entry, looked up): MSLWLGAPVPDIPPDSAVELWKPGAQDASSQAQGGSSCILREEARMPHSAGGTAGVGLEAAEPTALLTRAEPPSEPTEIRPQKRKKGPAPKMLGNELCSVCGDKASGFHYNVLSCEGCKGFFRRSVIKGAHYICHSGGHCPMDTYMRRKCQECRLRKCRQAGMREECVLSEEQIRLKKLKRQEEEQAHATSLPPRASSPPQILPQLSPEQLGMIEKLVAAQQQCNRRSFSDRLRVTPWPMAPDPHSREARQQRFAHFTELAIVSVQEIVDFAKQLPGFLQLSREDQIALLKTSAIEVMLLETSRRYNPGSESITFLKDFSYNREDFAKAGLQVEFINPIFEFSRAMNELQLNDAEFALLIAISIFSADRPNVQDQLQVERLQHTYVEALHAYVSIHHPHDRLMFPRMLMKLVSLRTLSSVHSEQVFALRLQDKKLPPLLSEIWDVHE
Outline: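 Transient HepG2 transfectants, 24 h dosing, RT-PCR/CE mRNA reporter quantitation; gain-of-signal vs DMSO.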

[15] = ATG_M_32_TRANS: Attagene TRANS-FACTORIAL HepG2 Assay for M32 Transcription Factor (Internal Marker) (AID 2282984); details: HepG2 Attagene TRANS M32 internal marker reporter;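 further: transcript level of a background control reporter unit measured by RT-PCR and capillary electrophoresis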
Outline: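 Cell-based TRANS-format assay in HepG2: exogenous chimeric GAL4 reporter units transiently expressed, compounds applied 24 h. Reporter mRNA detected by RT-PCR plus capillary electrophoresis; this readout is an internal background marker.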

[16] = target: Nuclear receptor subfamily 4 group A member 2 (Homo sapiens) (UniProt P43354); test: ATG_NURR1_TRANS: Attagene TRANS-FACTORIAL HepG2 Assay for human Nuclear Receptor Related Protein 1 (NURR1) (AID 2282985); details: HepG2 Attagene TRANS reporter, mRNA readout
Chain of Nuclear receptor subfamily 4 group A member 2 (Homo sapiens) (P43354 whole entry, looked up, the tested form may be a part): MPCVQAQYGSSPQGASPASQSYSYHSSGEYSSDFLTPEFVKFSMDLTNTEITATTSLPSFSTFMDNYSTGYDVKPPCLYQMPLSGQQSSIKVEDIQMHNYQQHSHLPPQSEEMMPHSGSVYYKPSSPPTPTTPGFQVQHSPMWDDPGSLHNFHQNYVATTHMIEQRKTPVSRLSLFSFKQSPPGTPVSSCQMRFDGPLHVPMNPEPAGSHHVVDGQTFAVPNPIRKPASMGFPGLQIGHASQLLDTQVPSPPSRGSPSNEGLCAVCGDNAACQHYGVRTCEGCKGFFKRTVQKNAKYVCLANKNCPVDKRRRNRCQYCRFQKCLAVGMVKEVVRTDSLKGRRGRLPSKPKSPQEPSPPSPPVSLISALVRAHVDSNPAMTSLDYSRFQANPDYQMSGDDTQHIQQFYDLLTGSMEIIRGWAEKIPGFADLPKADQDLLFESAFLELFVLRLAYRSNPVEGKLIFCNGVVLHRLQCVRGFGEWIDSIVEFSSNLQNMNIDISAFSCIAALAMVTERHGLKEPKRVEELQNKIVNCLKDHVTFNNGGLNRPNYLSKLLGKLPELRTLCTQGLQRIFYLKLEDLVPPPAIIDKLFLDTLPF
Outline: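 Measures transcriptional activation by an exogenous NR-Gal4 chimera in transfected HepG2 liver cells. After 24 h, reporter RNA is reverse-transcribed, amplified and resolved by capillary electrophoresis; DMSO defines baseline.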

[17] = target: Estrogen receptor (Homo sapiens) (UniProt P03372); test: ATG_ERa_TRANS: Attagene TRANS-FACTORIAL HepG2 Assay for human Estrogen Receptor alpha (ERa) (AID 2282970); details: HepG2 Attagene TRANS ERa GAL4 reporter, mRNA
Chain of Estrogen receptor (Homo sapiens) (P03372 whole entry, looked up, the tested form may be a part): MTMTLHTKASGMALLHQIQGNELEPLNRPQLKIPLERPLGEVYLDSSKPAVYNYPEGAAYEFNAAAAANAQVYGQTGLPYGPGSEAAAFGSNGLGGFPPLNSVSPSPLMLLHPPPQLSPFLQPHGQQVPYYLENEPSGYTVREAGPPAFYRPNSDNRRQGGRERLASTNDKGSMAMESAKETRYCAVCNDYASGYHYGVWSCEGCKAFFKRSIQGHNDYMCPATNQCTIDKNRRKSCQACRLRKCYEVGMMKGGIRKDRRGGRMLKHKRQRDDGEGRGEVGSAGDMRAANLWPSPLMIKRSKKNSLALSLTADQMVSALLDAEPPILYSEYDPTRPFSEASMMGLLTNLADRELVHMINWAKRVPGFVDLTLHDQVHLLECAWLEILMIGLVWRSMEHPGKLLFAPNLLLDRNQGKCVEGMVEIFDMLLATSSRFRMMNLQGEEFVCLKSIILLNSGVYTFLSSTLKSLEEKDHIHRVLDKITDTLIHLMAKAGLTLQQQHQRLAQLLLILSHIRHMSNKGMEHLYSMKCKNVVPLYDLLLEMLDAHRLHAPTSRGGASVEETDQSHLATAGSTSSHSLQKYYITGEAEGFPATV
Outline: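 Transfected HepG2 cells carrying GAL4-UAS-driven reporter units were dosed for 24 hours. Total RNA was reverse-transcribed, reporter sequences PCR-amplified, FAM-labelled, HpaI-digested and resolved by capillary electrophoresis. Increases over DMSO control defined activity.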

[18] = target: Estrogen-related receptor gamma (Homo sapiens) (UniProt P62508); test: ATG_ERRg_TRANS: Attagene TRANS-FACTORIAL HepG2 Assay for human Estrogen-Related Receptor gamma (ERRg) (AID 2282977); details: HepG2 Attagene TRANS reporter, ERRg transactivation;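 further: hits increase reporter signal over DMSO so potencies reflect activators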
Outline: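 Readout: fluorescent reporter-mRNA fragments resolved by capillary electrophoresis after RT-PCR and HpaI cut. Cells: transiently transfected HepG2 carrying GAL4-UAS reporters driven by exogenous NR-Gal4 chimeras, dosed 24 h. Activity fitted upward relative to DMSO baseline.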

[19] = target: Nuclear receptor subfamily 1 group I member 3 (Homo sapiens) (UniProt Q14994); test: ATG_CAR_TRANS: Attagene TRANS-FACTORIAL HepG2 Assay for human Constitutive Androstane Receptor (CAR) (AID 2282969); details: HepG2 Attagene TRANS-FACTORIAL CAR reporter;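 further: activators raise reporter mRNA above DMSO so AC50 marks induction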
Outline: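 Signal is reporter mRNA induction relative to DMSO, measured 24 h after dosing by RT-PCR with fluorescent primer extension and capillary electrophoresis. Human HepG2 liver cells carried transiently transfected chimeric NR-Gal4/GAL4-UAS reporter constructs.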

Measured: AC50

C=CC(O)CCCCC (centres undefined)
inactive: [1] | [2] | [4] | [6] | [7] | [8] | [9]
active: [3] 48.4 µM | [5] 48.1 µM

CCOC(=O)CC(C)C
inactive: [1] | [2] | [3] | [5] | [10] | [11] | [12] | [13] | [7] | [8] | [9]

CC(C)(O)C(=O)c1ccc(OCCO)cc1
inactive: [1] | [2] | [5] | [12] | [14] | [13] | [7] | [9]

CC(=O)OC(C)(C)C
inactive: [1] | [2] | [5] | [11] | [14] | [13] | [7] | [15] | [16] | [9]

CC1=CCC(C(C)(C)O)CC1 (centres undefined)
inactive: [1] | [2] | [3] | [17] | [5] | [10] | [6] | [8] | [16] | [9]

O=C(O)C1=NN(c2ccc(S(=O)(=O)O)cc2)C(=O)C1
inactive: [1] | [2] | [17] | [5] | [11] | [12] | [14] | [13] | [7] | [15] | [16] | [9]

CC=CC(=O)C1=C(C)C=CCC1(C)C
inactive: [1] | [2] | [3] | [4] | [5] | [10] | [11] | [12] | [6] | [14] | [13] | [7] | [16] | [9]

O=C(O)CS
inactive: [1] | [2] | [3] | [4] | [5] | [10] | [18] | [12] | [7] | [8] | [16] | [9]

CCCCC/C=C\C=C\C(=O)OCC
active: [2] 74.2 µM | [5] 61.1 µM | [9] 103 µM
inactive: [1] | [3] | [17] | [7] | [8] | [15]

CC(C)C(=O)OCC=Cc1ccccc1
inactive: [1] | [2] | [3] | [17] | [5] | [10] | [12] | [6] | [7] | [15] | [16] | [9]

CCCCCCCCCCOC(=O)c1ccccc1C(=O)OCCCCCCCC
inactive: [1] | [2] | [3] | [19] | [5] | [10] | [11] | [14] | [7] | [9]

O=C(C=Cc1ccccc1)OCCCc1ccccc1
inactive: [1] | [2] | [3] | [5] | [10] | [11] | [12] | [13] | [7] | [16] | [9]
active: [17] 15.3 µM

c1ccc2scnc2c1
inactive: [1] | [2] | [3] | [17] | [5] | [11] | [13] | [8] | [9]

CC(C)(C)c1cccc(O)c1
inactive: [1] | [2] | [5] | [12] | [13] | [8] | [16] | [9]
active: [3] 28.1 µM | [17] 14.7 µM

CN(C)C(=O)Nc1ccccc1
inactive: [1] | [2] | [3] | [17] | [5] | [10] | [13] | [7] | [16] | [9]

CC(=N[Si](C)(C)C)O[Si](C)(C)C
inactive: [1] | [2] | [3] | [17] | [5] | [10] | [12] | [13] | [7] | [15] | [9]

CCc1cccc(O)c1
inactive: [1] | [2] | [17] | [5] | [11] | [6] | [14] | [7] | [8] | [15] | [9]
active: [3] 49.3 µM

COc1cc(OC)c2ccc(=O)oc2c1
inactive: [1] | [2] | [5] | [11] | [7] | [8] | [15] | [16] | [9]

CC/C=C\CCCCO
inactive: [1] | [2] | [3] | [17] | [5] | [10] | [7] | [16] | [9]
